# Reference: ChEMBL document CHEMBL4513141, “CO-ADD screening of NIH (USA) - Clinical Collection” (2021)
# Potency and affinity values are given separately.
# Assays:
# Staphylococcus aureus = settings: Concentration 20 uM; ASSAY_TEST Inhibition of Bacterial Growth; detection method Absorption (OD600); MEDIA CAMHB; plate type 384well; NBS; CORNING #3640; time 18 hr
# Escherichia coli = settings: Concentration 20 uM; ASSAY_TEST Inhibition of Bacterial Growth; detection method Absorption (OD600); MEDIA CAMHB; plate type 384well; NBS; CORNING #3640; time 18 hr
SMILES,Inhibition (Staphylococcus aureus) [%],Inhibition (Escherichia coli) [%]
COc1cc([C@@H]2c3cc4c(cc3[C@@H](O[C@@H]3O[C@@H]5CO[C@@H](C)O[C@H]5[C@H](O)[C@H]3O)[C@H]3COC(=O)[C@H]23)OCO4)cc(OC)c1O [ETOPOSIDE],14.84,-0.07
COC(=O)CCc1ccc(OCC(O)CNC(C)C)cc1.Cl (stereo not drawn) [ESMOLOL HYDROCHLORIDE],16.29,-0.36
CC(C)[C@H]1CC[C@H](C(=O)N[C@H](Cc2ccccc2)C(=O)O)CC1 [NATEGLINIDE],10.43,6.41
CCc1cc(C(N)=S)ccn1 [ETHIONAMIDE],13.26,2.06
COc1ccc(Cl)cc1C(=O)NCCc1ccc(S(=O)(=O)NC(=O)NC2CCCCC2)cc1 [GLYBURIDE],-3.01,-12.57
CC[N+](C)(CC)CCOC(=O)C(O)(c1ccccc1)C1CCCCC1.[Br-] (stereo not drawn) [OXYPHENONIUM BROMIDE],12.65,3.27
CNCC(O)c1ccc(O)c(O)c1 (stereo not drawn) [RACEPINEPHRINE],9.77,2.6
CC1CC2C3CCC4=CC(=O)C=CC4(C)[C@@]3(Cl)C(O)CC2(C)C1(O)C(=O)CO (stereo partly drawn),12.42,5.77
COc1ccccc1OCC(O)COC(N)=O (stereo not drawn) [METHOCARBAMOL],12.79,-0.64
COc1cc(C)nc(-n2nc(C)cc2OC)n1 [EPIRIZOLE],7.75,-0.13
O=c1c(-c2ccccc2)c1-c1ccccc1 [DIPHENCYPRONE],-9.91,6.71
Nc1ncnc2c1ncn2[C@@H]1O[C@H](CO)[C@@H](O)[C@@H]1O [VIDARABINE],17.44,6.8
Nc1nc(N)c2nc(-c3ccccc3)c(N)nc2n1,-4.86,10.99
CCCc1c(OCCCCc2nnn[nH]2)ccc(C(C)=O)c1O [TOMELUKAST],5.76,7.84
CC1(C)S[C@@H]2[C@H](NC(=O)[C@H](N)c3ccc(O)cc3)C(=O)N2[C@H]1C(=O)O [AMOXICILLIN],15.09,7.14
C[C@H]1[C@@H](OC(=O)CCC(=O)O)O[C@@H]2O[C@@]3(C)CC[C@H]4[C@H](C)CC[C@@H]1[C@@]24OO3,-17.43,12.24
O=C(O)CCc1nc(-c2ccccc2)c(-c2ccccc2)o1 [OXAPROZIN],10.43,2.77
O=c1c(O[C@@H]2O[C@H](CO)[C@@H](O)[C@H](O)[C@H]2O)c(-c2ccc(O)c(O)c2)oc2cc(O)cc(O)c12 [ISOQUERCETIN],18.79,-1.78
Cc1occc(=O)c1O [MALTOL],14.12,4.13
CC(C)OC(=O)CCC/C=C\C[C@@H]1[C@@H](CC[C@@H](O)CCc2ccccc2)[C@H](O)C[C@@H]1O [LATANOPROST],13.97,1.96

SMILES,Inhibition (Staphylococcus aureus) [%],Inhibition (Escherichia coli) [%]
Sc1ncnc2nc[nH]c12 [MERCAPTOPURINE ANHYDROUS],22.75,6.85
CC(=O)C1(O)CCC2C3CC(C)C4=CC(=O)C=CC4(C)C3(F)C(O)CC21C (stereo not drawn),5.95,2.15
CN1CCN(CCCN2c3ccccc3Sc3ccc(C(F)(F)F)cc32)CC1.Cl.Cl [TRIFLUOPERAZINE HYDROCHLORIDE],19.71,0.85
O=C1N=C([O-])NC1(c1ccccc1)c1ccccc1.[Na+] [PHENYTOIN SODIUM],10.31,2.45
COc1cc(C)c(/C=C/C(C)=C/C=C/C(C)=C/C(=O)O)c(C)c1C [ACITRETIN],-32.23,4.27
Cl.O.O=C1N(c2ccccc2)c2ccccc2C1(Cc1ccncc1)Cc1ccncc1,4.07,3.98
Cc1ncc([N+](=O)[O-])n1CCO [METRONIDAZOLE],17.23,2.82
CCCc1nc(C)c2c(O)nc(-c3cc(S(=O)(=O)N4CCN(CC)CC4)ccc3OCC)nn12.O=C(O)CC(O)(CC(=O)O)C(=O)O,14.18,-4.2
COc1ccc(-c2oc3c(CC=C(C)C)c(O[C@@H]4O[C@H](CO)[C@@H](O)[C@H](O)[C@H]4O)cc(O)c3c(=O)c2O[C@@H]2O[C@@H](C)[C@H](O)[C@@H](O)[C@H]2O)cc1 [ICARIIN],11.47,-5.7
CCC[C@@H]1C[C@@H](C(=O)N[C@@H]([C@H]2O[C@H](SC)[C@H](O)[C@@H](O)[C@H]2O)[C@@H](C)O)N(C)C1.Cl.O [LINCOMYCIN HYDROCHLORIDE],20.41,6.86
Cc1nc2n(c(=O)c1CCN1CCC(c3noc4cc(F)ccc34)CC1)CCCC2 [RISPERIDONE],4.53,2.58
Cc1nc(=O)c2cc(CN(C)c3ccc(C(=O)N[C@@H](CCC(=O)O)C(=O)O)s3)ccc2[nH]1 [RALTITREXED],9.09,2.78
COc1ccc(OC)c(C(O)CNC(=O)CN)c1.Cl (stereo not drawn) [MIDODRINE HYDROCHLORIDE],15.42,4.77
O=C1c2c(O)cc(O)cc2O[C@H](c2ccc(O)c(O)c2)[C@H]1O [(+)-TAXIFOLIN],8.9,-0.85
CCCCC(=O)OC1(C(=O)CO)CCC2C3CCC4=CC(=O)CCC4(C)C3C(O)CC21C (stereo not drawn),4.02,3.22
COc1cc(C(=O)NS(=O)(=O)c2ccccc2C)ccc1Cc1cn(C)c2ccc(NC(=O)OC3CCCC3)cc12 [ZAFIRLUKAST],36.84,4.93
COc1ccc2[nH]c([S+]([O-])Cc3ncc(C)c(OC)c3C)nc2c1 (stereo not drawn) [OMEPRAZOLE],3.38,-0.65
C#C[C@]1(O)CC[C@H]2[C@@H]3CCC4=Cc5oncc5C[C@]4(C)[C@H]3CC[C@@]21C [DANAZOL],2.21,-2.5
CCOC(=O)C1=C(C)NC(C)=C(C(=O)OC)C1c1cccc(Cl)c1Cl (stereo not drawn) [FELODIPINE],13.21,4.41
CCCC(=O)Nc1ccc(OCC(O)CNC(C)C)c(C(C)=O)c1.Cl (stereo not drawn) [ACEBUTOLOL HYDROCHLORIDE],10.2,2.85

SMILES,Inhibition (Staphylococcus aureus) [%],Inhibition (Escherichia coli) [%]
OCCN1CCN(CCCN2c3ccccc3Sc3ccc(Cl)cc32)CC1 [PERPHENAZINE],23.21,4.38
CC(COc1ccccc1Cc1ccccc1)N1CCCCC1.O=P(O)(O)O (stereo not drawn),12.26,7.84
OC[C@H]1O[C@@H](Oc2cc(O)cc(/C=C/c3ccc(O)cc3)c2)[C@H](O)[C@@H](O)[C@@H]1O [PICEID],5.5,8.13
CN1CCCC(n2nc(Cc3ccc(Cl)cc3)c3ccccc3c2=O)CC1.Cl (stereo not drawn) [AZELASTINE HYDROCHLORIDE],-20.95,3.65
CC(C)(C)NC(=O)[C@H]1CC[C@H]2[C@@H]3CC[C@H]4NC(=O)C=C[C@]4(C)[C@H]3CC[C@]12C [FINASTERIDE],-0.3,-5.85
CC(C)NCC(O)COc1ccc(COCCOC(C)C)cc1.CC(C)NCC(O)COc1ccc(COCCOC(C)C)cc1.O=C(O)/C=C/C(=O)O (stereo not drawn) [BISOPROLOL FUMARATE],7.74,1.99
Nc1nc(N)nc(-c2cc(Cl)ccc2Cl)n1.O=C(O)/C=C\C(=O)O [IRSOGLADINE MALEATE],8.27,0.86
CC12CC3CC(C)(C1)CC(N)(C3)C2.Cl [MEMANTINE HYDROCHLORIDE],17.71,5.88
CC(C)[N+](C)(CCOC(=O)C1c2ccccc2Oc2ccccc21)C(C)C.[Br-] [PROPANTHELINE BROMIDE],16.95,4.45
CCCNC(=O)NS(=O)(=O)c1ccc(Cl)cc1 [CHLORPROPAMIDE],17.96,2.94
CC[C@H](C)C(=O)O[C@H]1CCC=C2C=C[C@H](C)[C@H](CC[C@@H]3C[C@@H](O)CC(=O)O3)[C@H]21 [MEVASTATIN],-0.69,8.43
CC(=O)S[C@@H]1CC2=CC(=O)CC[C@]2(C)[C@H]2CC[C@@]3(C)[C@@H](CC[C@@]34CCC(=O)O4)[C@H]12 [SPIRONOLACTONE],18.37,5.07
NS(=O)(=O)c1cc(C(=O)O)c(NCc2ccco2)cc1Cl [FUROSEMIDE],14.48,-0.33
Cc1ccc(S(=O)(=O)NC(=O)NN2CCCCCC2)cc1 [TOLAZAMIDE],2.29,-1.66
Cc1cccc(C)c1OCC(C)N.Cl (stereo not drawn) [MEXILETINE HYDROCHLORIDE],13.57,3.59
CCC(C)(C)/N=C(\NC#N)Nc1cccnc1,1.37,-2.42
Nc1ccn([C@@H]2O[C@H](CO)[C@@H](O)[C@@H]2O)c(=O)n1 [CYTARABINE],17.83,-2.15
O=C1[C@H](CC[C@H](O)c2ccc(F)cc2)[C@@H](c2ccc(O)cc2)N1c1ccc(F)cc1 [EZETIMIBE],5.57,-0.7
C=CCc1ccc(O)c(-c2ccc(O)c(CC=C)c2)c1 [HONOKIOL],11.41,4.96
